Screens from PubChem.
CYP2C19 inhib = blocks human cytochrome P450 2C19; P33261; CYP2C19 Supersomes, luciferin-H EGE luminescence, 30 min; inhibition, % at 5 µM; 96,000 compounds, 21% hits;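 active means CYP2C19 inhibition above a set limit at 5 µM in the primary screen, cut at about 50% in these data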;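 further: plate controls were negative control wells for no effect and 2.5 mM tranylcypromine positive control for full effect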
Target sequence (P33261 whole entry, looked up): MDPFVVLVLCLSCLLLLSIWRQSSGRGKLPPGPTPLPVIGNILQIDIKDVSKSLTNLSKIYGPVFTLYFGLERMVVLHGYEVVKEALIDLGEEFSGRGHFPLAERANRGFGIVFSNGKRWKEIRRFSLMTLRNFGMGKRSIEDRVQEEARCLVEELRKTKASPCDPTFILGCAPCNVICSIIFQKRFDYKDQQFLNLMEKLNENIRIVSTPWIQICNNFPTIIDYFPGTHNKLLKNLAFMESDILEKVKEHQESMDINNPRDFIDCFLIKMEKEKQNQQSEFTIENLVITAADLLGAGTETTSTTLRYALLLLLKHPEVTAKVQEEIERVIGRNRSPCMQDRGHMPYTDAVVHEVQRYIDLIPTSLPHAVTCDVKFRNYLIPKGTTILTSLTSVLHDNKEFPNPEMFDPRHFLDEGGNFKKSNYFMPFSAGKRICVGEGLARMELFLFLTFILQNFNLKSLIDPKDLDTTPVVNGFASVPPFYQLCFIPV
sEH act = activators of human soluble epoxide hydrolase; P34913; purified human sEH enzymatic activity, activator screen; activation, % at 2 µM; 91,000 compounds, 0.04% hits; AID 717; in the data active means activation above about 37%
CYP2C9 activ = increases human cytochrome P450 2C9 activity | P11712 | activation factor at 5 µM | 96,000 compounds, 1.4% hits | recombinant CYP2C9, luciferin-H conversion, luminescence; active compounds read high; factor 1 = untreated enzyme, 0 = blocked;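 active means activation factor of 2 or more for CYP2C9 at a 5 µM dose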;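 further: 0 = sulfaphenazole-blocked wells and 1 = vehicle-only wells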
CYP2C9 inh = human CYP2C9 inhibition | P11712 | CYP2C9 Supersomes, luciferin-H conversion, luminescence | inhibition, % at 5 µM | 96,000 compounds, 20% hits | AID 777;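 active means blocking of liver enzyme CYP2C9 beyond about 50% at 5 µM, limit read from the data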
CYP2C19 act = increases human CYP2C19 enzyme activity; recombinant CYP2C19, luciferin-H EGE luminescence; active compounds read high; 0 = fully inhibited enzyme, 1 = untreated enzyme; activation factor at 5 µM; 96,000 tested, under 10 active; AID 1025;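 active means activation factor of at least 2 at 5 µM in the primary screen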;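 further: 0 = wells with 2.5 mM tranylcypromine and 1 = vehicle-only wells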
sEH inhibitor = blocks human soluble epoxide hydrolase activity; P34913; recombinant human sEH enzymatic activity assay; inhibition, % at 2 µM; 91,000 compounds, 0.34% hits; AID 707; in the data active means inhibition above about 80%
The depositor's hits bear a star; nt = no result given. Rows were chosen to be rich in hits. Some 27% of all compounds tested hit in one or more screens of this group.

SMILES	CYP2C19 inhib	sEH act	CYP2C9 activ	CYP2C9 inh	CYP2C19 act	sEH inhibitor
Cc1cc(C(=O)CSc2nnnn2C)c(C)n1CCc1ccc(F)cc1	65.1*	-2.9	0.9	14.6	0.3	4.8
O=C(CN1C(=O)COc2ccc(Cl)cc21)Nc1ccc2c(c1)OCCO2	22.2	10.7	0.7	31.6	0.8	-8.1
C=CCOc1c(Br)cc(CNn2nnnc2N)cc1OCC	37.3	-14.5	0.9	6.2	0.6	14.6
COc1ccc(-n2c(SCC#N)nnc2-c2ccc(NS(=O)(=O)c3ccc(C)cc3)cc2)cc1	89.8*	nt	0.1	94.3*	0.1	nt
CCOC(=O)NCCc1ccc(OC)cc1	82.8*	nt	0.4	63.6*	0.2	nt
O=C(Nc1ccc(Cl)c(Cl)c1)OCc1cncs1	99.4*	9.4	0	96.7*	0	-7.9
Cc1cc(=O)[nH]c(SCCOc2ccc3c(c2)CCC3)n1	3.5	1.6	1.1	-11.9	1	3.4
N#CCCN(Cc1cccnc1)C(=O)Nc1cccc(Cl)c1	94.1*	-2.9	0.6	41.7	0.1	1.8
CCCC(=O)c1ccc2c(c1)OCCO2	20.1	2.8	0.8	21.5	0.8	-2.1
COC(=O)c1cccc(NC(=O)CN2CCN(Cc3ccccc3)CC2)c1	50.9*	-9.6	0.4	64.3*	0.5	11.9
O=C(CSCc1ccccc1)Nc1ccc(Cl)cn1	64.5*	0.0	0.3	69.9*	0.4	0.1
CCOC(=O)CC1=C(C(=O)OCC)C(c2ccncc2)C(C#N)=C(N)O1 (stereo unspecified)	78.9*	nt	0.4	59.2*	0.2	nt
CCCc1cc(C(=O)O)c2ccccc2n1	-13.5	5.2	1	-4.9	1.1	-7.7
Nc1nc(-c2cccc(NS(=O)(=O)c3ccccc3)c2)cs1	98.7*	-8.7	0	95.4*	0	7.8
Cc1cccc(C)c1NC(=O)C(C)c1ccc(-c2ccccc2)c(F)c1 (stereo unspecified)	5.2	0.3	0.2	82.5*	0.9	1.6
CCN(CC)CCN(C)Cc1ccc(Br)cc1	9.4	4.2	1	-0.2	0.9	-3.2
COC(=O)Nc1sc2c(c1C(N)=O)CCCCCC2	54.6*	-53.6	1.1	-8.4	0.5	56.0
Cc1ccc(C(=O)NNC(=S)Nc2cccc(Cl)c2Cl)cc1[N+](=O)[O-]	24.6	-2.4	0.2	76.2*	0.8	2.6
CC1(C)Cc2c(sc3nc(SCC(=O)N4CCOCC4)nc(N)c23)CO1	3.2	nt	1.1	-6.5	1	nt
CN(C)CCCNc1oc(-c2cccc(Cl)c2)nc1C#N	10.6	-2.9	1	3.7	0.9	6.1
CCOC(=O)C1=C(C)OC(N)=C(C#N)C1C1CCCCC1 (stereo unspecified)	84.4*	nt	0.7	30.7	0.2	nt
Cc1nn(-c2ccccc2)c2c1C(c1ccc(F)cc1F)C(C#N)=C(N)O2 (stereo unspecified)	67.8*	4.1	0.2	82.0*	0.3	-0.3
CC(C)C1N=C2c3ccccc3N=C(SCc3cc(=O)n4cc(Cl)ccc4n3)N2C1=O (stereo unspecified)	45.1	-10.1	0.5	54.6*	0.5	10.3
Cc1ccc(S(=O)(=O)N2CCCC2C(=O)OCc2ccco2)cc1 (stereo unspecified)	24.1	-3.9	1.2	-17.1	0.8	7.3
COC(=O)c1ccc(-n2cnc(Cl)n2)c(F)c1	5.2	8.3	1	4.8	0.9	-5.8
SMILES	CYP2C19 inhib	sEH act	CYP2C9 activ	CYP2C9 inh	CYP2C19 act	sEH inhibitor
Cn1nc(C(=O)Nc2nc3ccc(S(C)(=O)=O)cc3s2)ccc1=O	-5.7	8.9	0.7	26.0	1.1	-7.3
N#CCC1c2ccccc2CCN1C(=O)Nc1ccc(Cl)cc1 (stereo unspecified)	54.6*	-41.2	0.7	33.7	0.5	42.2
Cc1ccc(C(=O)NCc2ccco2)cc1[N+](=O)[O-]	21.4	-2.2	1.1	-11.3	0.8	0.2
Cc1cc(NC(=O)CSc2nnc(-c3ccco3)n2CC2CCCO2)no1 (stereo unspecified)	-9.5	nt	1.1	-12.8	1.1	nt
CNc1nc2ccccc2n1/N=C/c1cccc(OC)c1OC	13.4	2.7	1	1.9	0.9	-3.3
CCc1nc2oc3cc(OC)ccc3c(=O)c2c(=O)n1Cc1ccccc1	53.2*	0.3	0.5	48.9	0.5	0.5
COc1ccc(OC)c(NC(=O)CS(=O)(=O)c2ccccc2)c1	69.4*	-3.5	4.3*	-325.3	0.3	6.1
